Activity calls are given as the source filed them. Unless noted, no rule for the calls is given here.
Key:
[1] = resazurin metabolic signal in HepG2 cells – cell-based, resazurin fluorescence, 24 h, PK04 Diversity Set, profiling panel (AID 1172); details: HepG2 viability, higher = more signal
[2] = budding yeast growth changes without added modifier – OD600, strain BY4716, 24 h, basal condition, primary screen (AID 1173); details: S. cerevisiae BY4716 growth, OD600, 24 h; higher = more signal, called active from +8 up or from −8 down
[3] = viability profiling in MM1S myeloma cells – cell-based, resazurin fluorescence, basal, 24 h, PK04 Diversity Set, profiling panel (AID 1174); details: higher = more signal, called active from +8 up or from −8 down;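 also: MM1S multiple myeloma cell line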
[4] = target: Dihydroorotate dehydrogenase (quinone), mitochondrial (Plasmodium falciparum (isolate 3D7)) (UniProt Q08210); experiment: inhibition of P. falciparum DHODH – biochemical, C-terminal His tag, absorbance 600 nm, primary screen (AID 1175); details: PfDHODH enzyme, DCIP absorbance 600 nm; higher = more signal, called active from +8 up or from −8 down;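 also: recombinant parasite enzyme with a five histidine tag at its C terminus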
Dihydroorotate dehydrogenase (quinone), mitochondrial (Plasmodium falciparum (isolate 3D7)), sequence (Q08210 whole entry, looked up): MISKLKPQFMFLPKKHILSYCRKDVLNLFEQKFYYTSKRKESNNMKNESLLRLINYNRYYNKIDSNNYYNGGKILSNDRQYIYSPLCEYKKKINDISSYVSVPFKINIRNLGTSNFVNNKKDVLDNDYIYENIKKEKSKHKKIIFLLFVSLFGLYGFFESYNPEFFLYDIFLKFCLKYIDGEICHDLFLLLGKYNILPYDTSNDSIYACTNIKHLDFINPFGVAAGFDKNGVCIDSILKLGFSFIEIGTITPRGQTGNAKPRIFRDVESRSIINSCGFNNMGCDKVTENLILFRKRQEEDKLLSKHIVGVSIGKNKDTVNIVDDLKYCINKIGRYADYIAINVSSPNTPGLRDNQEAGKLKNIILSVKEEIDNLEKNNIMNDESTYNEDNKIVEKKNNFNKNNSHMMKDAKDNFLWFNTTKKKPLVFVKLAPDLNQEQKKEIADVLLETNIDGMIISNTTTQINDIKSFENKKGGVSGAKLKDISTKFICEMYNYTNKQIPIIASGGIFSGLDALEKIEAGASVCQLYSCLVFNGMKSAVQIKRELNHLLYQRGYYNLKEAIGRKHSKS

[5] = growth modulation of vineyard yeast isolate – strain RM11-1a, OD600, basal, 24 h, primary screen (AID 1177);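 also: cultures grown under basal conditions with no added stressor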; details: S. cerevisiae RM11-1a growth, OD600, 24 h; higher = more signal, called active from +8 up or from −8 down
[6] = growth of efflux-deficient E. coli DRC39 – strain DRC39, OD650, 24 h, E. coli filamentation inducers, primary screen (AID 1178);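 also: growth measured as culture turbidity by optical density at 650 nm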; details: E. coli DRC39 acrAB, higher = more signal, called active from +8 up or from −8 down
[7] = growth of efflux-deficient E. coli DRC39 – strain DRC39, OD650, 48 h, E. coli filamentation inducers, primary screen (AID 1179);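 also: screen aims at cell division blockers that make cells filament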; details: E. coli DRC39 delta-acrAB growth, higher = more signal, called active from +8 up or from −8 down
[8] = viability profiling in RPMI8226 myeloma cells – cell-based, resazurin fluorescence, basal, 24 h, PK04 Diversity Set, profiling panel (AID 1180); details: higher = more signal;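 also: RPMI8826 multiple myeloma cell line at 5000 cells per well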
[9] = target: E3 ubiquitin-protein ligase XIAP (Homo sapiens) (UniProt P98170); experiment: small molecules binding XIAP protein – biophysical, small-molecule microarray, fluorescence 635 nm, primary screen (AID 1181); details: higher = more signal;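 also: score merges 667 nm emission and signal to noise over triplicate slides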
E3 ubiquitin-protein ligase XIAP (Homo sapiens), sequence (P98170 whole entry, looked up, the tested form may be a part): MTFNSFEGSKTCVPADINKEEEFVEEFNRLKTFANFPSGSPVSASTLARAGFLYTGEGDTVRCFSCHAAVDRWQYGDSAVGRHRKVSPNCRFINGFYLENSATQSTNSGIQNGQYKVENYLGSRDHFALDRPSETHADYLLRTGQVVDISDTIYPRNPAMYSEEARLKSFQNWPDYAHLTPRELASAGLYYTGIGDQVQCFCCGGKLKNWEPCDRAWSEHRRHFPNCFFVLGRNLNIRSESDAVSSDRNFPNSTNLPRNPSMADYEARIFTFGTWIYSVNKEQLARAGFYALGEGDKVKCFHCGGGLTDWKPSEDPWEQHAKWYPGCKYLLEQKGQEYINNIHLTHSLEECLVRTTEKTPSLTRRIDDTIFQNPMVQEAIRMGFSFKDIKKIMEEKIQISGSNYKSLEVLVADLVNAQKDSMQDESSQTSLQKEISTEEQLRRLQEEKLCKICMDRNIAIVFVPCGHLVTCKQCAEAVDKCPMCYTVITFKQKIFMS

[10] = tested on: XIP peptide (Xip251-270) binding; experiment: XIP fragment 251-270 binding compounds – biochemical, small-molecule microarray, fluorescence 635/667 nm, 0.1 µg/mL protein, primary screen (AID 1182); details: fluorescent protein binding, 635 nm, higher = more signal, called active from +8 up or from −8 down
XIP peptide (Xip251-270) = experiment: compounds binding XIP fragment 251-270 – biochemical, small-molecule microarray, fluorescence 635/667 nm, 0.5 µg/mL protein, primary screen (AID 1183); details: fluorescence 635 nm, higher = more signal
[11] = blood-stage malaria parasite viability loss – strain 3D7, DAPI fluorescence, 100 nL, primary screen (AID 1184);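 also: parasites grown inside human red blood cells in medium with human serum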; details: P. falciparum 3D7 growth, 3 d, higher = more signal
[12] = target: Homeobox protein Hox-A13 (Mus musculus) (UniProt Q62424); experiment: disruptors of Hoxa13 oligonucleotide interaction – biochemical, fluorescence polarization, labeled oligonucleotide, primary screen (AID 1185); details: Hoxa13:DNA binding, 15 min, higher = more signal, called active from +8 up or from −8 down
Homeobox protein Hox-A13 (Mus musculus), sequence (Q62424 whole entry, looked up): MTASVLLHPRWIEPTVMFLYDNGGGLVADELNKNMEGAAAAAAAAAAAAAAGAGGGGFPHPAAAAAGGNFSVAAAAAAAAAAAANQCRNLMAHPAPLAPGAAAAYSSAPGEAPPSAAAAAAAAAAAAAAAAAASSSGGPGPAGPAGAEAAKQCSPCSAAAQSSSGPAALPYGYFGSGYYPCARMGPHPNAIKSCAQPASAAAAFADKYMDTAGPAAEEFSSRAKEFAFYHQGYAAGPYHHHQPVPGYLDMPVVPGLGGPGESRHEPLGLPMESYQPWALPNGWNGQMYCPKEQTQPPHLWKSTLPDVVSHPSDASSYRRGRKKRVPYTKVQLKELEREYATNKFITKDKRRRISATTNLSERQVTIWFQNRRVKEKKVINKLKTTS

[13] = blockers of DNA damage checkpoint Chk1 activation – imaging, HeLa, hydroxyurea, phospho-Chk1 antibody, percent positive cells, primary screen (AID 1186); details: hydroxyurea-induced phospho-Chk1 immunofluorescence imaging, higher = more signal
[14] = blockers of DNA damage checkpoint Chk1 activation – imaging, HeLa, hydroxyurea, phospho-Chk1 nuclear intensity, primary screen (AID 1187); details: hydroxyurea-induced phospho-Chk1 immunofluorescence imaging, higher = more signal

| Structure (SMILES) | z-score [1] | z-score [2] | z-score [3] | composite z-score [4] | z-score [5] | z-score [6] | z-score [7] | z-score [8] | composite z-score [9] | composite z-score [10] | composite z-score (XIP peptide (Xip251-270)) | z-score [11] | z-score [12] | z-score [13] | z-score [14] |
| --- | --- | --- | --- | --- | --- | --- | --- | --- | --- | --- | --- | --- | --- | --- | --- |
| CC(C)(C)OC(=O)CC[C@@]1(C(=O)NCc2ccccc2)N=C(c2ccc(OCCCO)cc2)O[C@@H]1c1ccccc1 | -0.956 | -0.454 (inactive) | -1.49 (inactive) | -0.362 (inactive) | -0.801 (inactive) | 2.23 (inactive) | 1.5 (inactive) | -1.76 | 0.174 | 1.59 (inactive) | 0.93 | -2.25 | -5.51 (inactive) | -1.17 (inactive) | -1.29 (inactive) |
| COC(=O)C1=CC(c2ccc(CO)cc2)=CC(C2CC2)N(Cc2sc3ccccc3c2Cl)C=C1C(=O)OC (stereo not given) | 0.0452 | -4.51 (inactive) | -2.01 (inactive) | -0.245 (inactive) | -0.844 (inactive) | -2.1 (inactive) | -1.67 (inactive) | -1.75 | 0.0909 | 2.17 (inactive) | 0.889 | -2.13 | -2.26 (inactive) | -0.288 (inactive) | -0.225 (inactive) |
| C=CCN1C(=O)[C@]2(O[C@H](CCn3cc(CCO)nn3)[C@@H]([Si](C)(C)c3ccc(OC)cc3)[C@@H]2C)c2cc(NC(=O)c3ccc(OC)cc3)ccc21 | -1.89 | -2.6 (inactive) | -4.32 (inactive) | 1.31 (inactive) | 1.23 (inactive) | 1.8 (inactive) | 0.797 (inactive) | -4.33 | -0.104 | 1.02 (inactive) | 0.18 | -2.84 | -4.21 (inactive) | -0.798 (inactive) | -0.823 (inactive) |
| Cc1ccc(N2C(=O)c3ccccc3[C@@H](C(=O)NCc3ccccc3)[C@@H]2c2ccc(CO)cc2)nc1 | 0.138 | 0.0819 (inactive) | 1.36 (inactive) | 0.787 (inactive) | 1.11 (inactive) | -0.0753 (inactive) | -0.0787 (inactive) | 1.06 | 0.02 | -0.337 (inactive) | -0.98 | -0.432 | -0.681 (inactive) | -0.639 (inactive) | -0.627 (inactive) |
| COc1ccc([Si](C)(C)[C@H]2[C@H](CCO)O[C@@]3(C(=O)N(Cc4ccccc4)c4ccc(N5C(=O)c6cccc7cccc5c67)cc43)[C@@H]2C)cc1 | 0.175 | 0.432 (inactive) | -2.33 (inactive) | 0.386 (inactive) | 4.08 (inactive) | 2.4 (inactive) | 2.17 (inactive) | -2.04 | -0.0473 | 1.25 (inactive) | 0.353 | -2.48 | 0.2 (inactive) | -1.01 (inactive) | -0.207 (inactive) |
| CCCNC(=O)[C@@H]1c2ccccc2C(=O)N(Cc2cc(F)cc(C(F)(F)F)c2)[C@H]1c1ccc(CO)cc1 | 0.527 | -1.69 (inactive) | 0.919 (inactive) | -0.0769 (inactive) | -1.41 (inactive) | 1.4 (inactive) | 0.576 (inactive) | 1.72 | -0.129 | 0.395 (inactive) | 0.801 | -0.43 | -2.12 (inactive) | -0.438 (inactive) | -0.142 (inactive) |
| COCCOC(=O)N1C(=O)[C@@]2(c3cc(C#CCNC(N)=O)ccc31)[C@H](c1ccc(OCCO)cc1)N1[C@H](c3ccccc3)[C@H](c3ccccc3)OC(=O)[C@H]1[C@@H]2C(=O)Nc1nc2ccccc2s1 | -0.265 | 0.846 (inactive) | 1.48 (inactive) | 0.665 (inactive) | 2.46 (inactive) | 0.24 (inactive) | 0.782 (inactive) | 1.3 | 0.0472 | 0.329 (inactive) | -0.444 | -1.08 | 0.967 (inactive) | 0.0818 (inactive) | 0.238 (inactive) |
| CC(C)N1CC=CC23O[C@@H]4/C=C\CCCOC(=O)C4[C@H]2C(=O)N(CCO)[C@@H]3C1=O (stereo not given in full) | 1.09 | -1.71 (inactive) | 0.998 (inactive) | -1.71 (inactive) | -2.54 (inactive) | 2.2 (inactive) | 2.25 (inactive) | 0.855 | -0.16 | 1.85 (inactive) | 0.122 | -0.348 | -5.41 (inactive) | -1.32 (inactive) | -0.544 (inactive) |
| Cc1ccc(S[C@]2(C(=O)O)CC(=O)N(Cc3ccccc3)[C@@H]2c2ccc(CO)cc2)cc1 | 1.06 | -3.67 (inactive) | 1.6 (inactive) | -0.891 (inactive) | -1.14 (inactive) | 0.537 (inactive) | 0.612 (inactive) | 0.512 | 0.123 | -0.242 (inactive) | -0.655 | -0.254 | -2.96 (inactive) | -0.947 (inactive) | -1.23 (inactive) |
| COCCOC(=O)N1C(=O)[C@@]2(c3cc(C#CCC(C(=O)OC)C(=O)OC)ccc31)[C@H](C(=O)N1CCN(c3ncccn3)CC1)[C@H]1C(=O)O[C@H](c3ccccc3)[C@H](c3ccccc3)N1[C@@H]2c1ccc(O)cc1 | 0.203 | -0.746 (inactive) | 0.805 (inactive) | -1.06 (inactive) | 0.164 (inactive) | 0.535 (inactive) | 1.31 (inactive) | 0.821 | -0.0749 | 1.36 (inactive) | 0.843 | -2.08 | -0.323 (inactive) | -0.447 (inactive) | -0.685 (inactive) |

Reference: PubChem BioAssay
